This is an account of results in PubChem BioAssay (NCI).

The panel holds about 79,000 compounds, 15% with a hit somewhere; the sample as a whole holds those more often. Active and inactive are the calls of the source. Rule as the data show it: active = growth inhibition above about 70%; inactive = the rest.

A short description of the experiment: NCI Yeast Anticancer Drug Screen. Data for the rad50 strain (AID 155).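 Also: 0% = growth of vehicle-only cultures of the same strain.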 As to conditions: S. cerevisiae rad50 strain growth inhibition; at 50.0 µM (retest, dose inferred, filed as 5.0); active compounds read high. Summed up:
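Relative growth inhibition (compound vs vehicle) was measured in yeast with a defined repair-gene alteration.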
For `CC1=C(C(=O)Nc2cccc3ccccc23)C(c2cccc([N+](=O)[O-])c2)C(C(=O)Nc2cccc3ccccc23)=C(C)N1`, the growth inhibition is 40% (inactive).
In the case of `O=C1OC(c2ccc(O)cc2)Sc2ccccc21` (stereo not given), the growth inhibition was 66% (inactive).
Regarding `CC(C)(C)c1ccc(-c2nc3ccccc3c(=O)o2)cc1`, the growth inhibition is 20% (inactive).
In the case of `O=C(N/C(=C/c1ccc(Cl)cc1Cl)c1nc2ccccc2s1)c1ccccc1` it was 98% (active); in that of `O=C(O)C/C(=C\c1ccco1)C(=O)O`, 9% (inactive).
Take `CN(C)Cc1cc(N=Nc2ccc(Cl)c(Cl)c2)ccc1O`: the growth inhibition is 46% (inactive).
In the case of `CC(=O)OC1C(O)C(C)OC(OC(=O)C2CCC3C(C2)OC2(CC(OC(=O)/C=C/c4ccccc4)C(C)CO2)C32CO2)C1OC1OC(C)C(O)C(O)C1O` (stereo not given) it was 97% (active).
For `O=C1c2ccccc2C(=O)c2c(/C=C\N3CCCCC3)ccnc21`, the growth inhibition is 86% (active).
In the case of `CCN(CC)c1ccc(NC(CC(O)c2ccccc2)c2ccccc2)cc1` (stereo not given) it was 1% (inactive); in that of `CCOC(=O)Nc1nc2ccc(SC#N)cc2s1`, 85% (active); in that of `CSC(SC)C(SC)SC`, 98% (active).
Take `N#CC(C(=O)C(=O)Nc1ccc(Cl)cc1)c1c(Cl)cccc1Cl` (stereo not given): the growth inhibition was 1% (inactive).
In the case of `CN(/N=C\c1cccc([N+](=O)[O-])c1)C(c1cccc([N+](=O)[O-])c1)N(C)/N=C/c1cccc([N+](=O)[O-])c1` (stereo not given) it was 34% (inactive).
In the case of `Oc1cc(Br)cc2cc(Br)cnc12` it was 98% (active); in that of `COc1ccccc1C(C)c1ccc2ccccc2c1C(=O)O` (stereo not given), 91% (active).
In the case of `Cc1ccnc2[nH]c3ccccc3c(=O)c12` it was 98% (active); in that of `COc1cc(OC)c(/C=C\c2ccnc3ccccc23)c(OC)c1`, 91% (active).
For `COC(=O)C1(COCc2ccccc2)CCCC2OC21` (stereo not given), the growth inhibition was -2% (inactive).
Regarding `O=[N+]([O-])/C(=C\c1cccs1)c1ccccc1`, the growth inhibition is 98% (active).
In the case of `Cc1cc(C(O)(c2cc(C)c(O)c(C(=O)O)c2)c2cc(C)c(O)c(C(=O)O)c2)cc(C(=O)O)c1O` it was -5% (inactive); in that of `CC(C)C(C)(C(=O)O)C(C)C`, 1% (inactive).
In the case of `CN(Cc1cc(Cl)cc(Cl)c1)CC(C(=O)c1ccccc1)c1ccccc1` (stereo not given) it was 86% (active).
For `O=c1[nH]c(Cc2ccccc2)nc2c1sc1nc3ccccc3n12`, the growth inhibition was 86% (active).
For `CC(NNC(=S)N1CCCC1)c1cccnn1` (stereo not given), the growth inhibition is 99% (active).
In the case of `Cc1ccc2c(c1)C(O)(c1ccccc1)CCS2` (stereo not given) it was 95% (active).
